Most compounds without a hit are left out; they make up all but 3% or so of the library.
KDM5B inhibitor: KDM5B demethylase inhibition | KDM5B demethylase, FDH-coupled NADH fluorescence (FDH is formaldehyde dehydrogenase) | Potency, µM (highest dose often 57.7 µM), hits mostly inhibitors | hit rate 2.6% among 220,000 | AID 1347165; note: nearly all actives have a fitted effect of over 70% in size
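Compound dilutions met 200 nM (final) KDM5BΔAP for 10 min at room temperature before substrate addition. The substrate mix held 12.5 µM H3K4me3 with cofactors 25 µM α-ketoglutarate and 50 µM Fe²⁺. NADH signal gain over 30 min defined activity.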
HEK293 viab: cell viability loss counter-screen; HEK-293-SNCA-luc viability, GF-AFC fluorescence, 24 h; Potency, µM (titrated, usually from 57.1 µM), usual class: cytotoxic; hit rate 0.12% among 150,000; AID 1671193; note: nearly all actives have a fitted effect of over 30% in size
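HEK-293-SNCA-luc cells (1500/well) plated 24 h, then exposed 24 h to a dilution series; GF-AFC added 30 min at 37C, fluorescence 405/540 nm; normalised to medium-only and DMSO wells, Hill fit.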
IP6K1 inh: blocks human inositol hexakisphosphate kinase 1 | hit rate 0.81% among 140,000 | IP6K1 kinase, ADP-Glo luminescence, 2 h; stronger effect = lower value | Q92551 | AID 1645851 | activity change, % (series mostly up to about 58 µM); in the data active = activity change below about -25%
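ADP-Glo luminescence measures ADP made by human IP6K1 during a 2 h RT reaction with ATP/IP6 (mix at 1.3 mM/130 uM); top library doses 57.5 and 19.1 uM final.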
SNCA expr inh: inhibitors of alpha-synuclein (SNCA) gene expression; HEK-293 SNCA-luciferase knock-in, luminescence, 24 h; Potency, µM (titrated, usually from 57.2 µM), hits mostly inhibitors; hit rate 0.17% among 140,000; note: nearly all actives have a fitted effect of over 45% in size
A number is an active result; 0 = inactive; ? = inconclusive; - = not tested or not shown; ! = not confirmed by another sample; [ ] = dose if it differs, or a comment. Unless noted, calls come from the whole dose curve; as a rule, active = well fitted curve in the direction sought with a large enough effect; inconclusive = small, poorly fitted or top-dose-only effect, or another doubt; inactive = no such curve, though single readings can be large; an effect the other way counts as inactive or inconclusive.

SMILES	KDM5B inhibitor	HEK293 viab	IP6K1 inh	SNCA expr inh
Cc1nn(C)c2nc(-c3ccccn3)nc(NCC(c3ccco3)N(C)C)c12 (stereo unspecified)	?	0	0	0
COc1ccc(CN2C[C@@H]3C[C@@H](C(N)=O)N(C(=O)CC4CCCC4)c4cccc(c43)C2=O)cc1	-	0	0	?
COc1ccc(OCC2(C)COc3ccc(C(=O)NCc4ccco4)cc3N2)cc1 (stereo unspecified)	18µM	0	0	0
O=C(NCc1cccc(Cl)c1)c1ccc2nc(-c3ccccn3)oc2c1	-	0	0	0
Cn1ccc2c(C(=O)NCc3cccnc3)nc(-c3cccnc3)cc21	0	0	0	0
O=C(/C=C/c1ccccc1)OC[C@H]1O[C@@H](OC(=O)c2cc(O)c(O)c(O)c2)[C@H](O)[C@@H](O)[C@@H]1O	-	0	-47.4	-
CC(C)n1cc2cc(C(=O)NCc3ccccn3)sc2c1	25µM	0	0	0
c1c[nH]c(-c2nc3ncccc3[nH]2)c1	141µM!	0	0	0
O=C(NC1CCN(c2ccc3nnc(-c4ccccc4)n3n2)C1)c1ccc(Cl)nc1 (stereo unspecified)	-	-	0	-
Cc1cc(C)c([S+](=O)([O-])c2nnn3c2nc(N2CCC(F)CC2)c2ccccc23)c(C)c1	79µM	0	0	0
Cc1ccc(-c2cc(C(=O)NCc3cnn(C)c3)c3cc(Br)ccc3n2)cc1	0	0	0	0
c1cncc(-c2ccnc(NCCc3noc(C4CCCC4)n3)n2)c1	32µM	0	0	0
COc1ccc(NC(=O)c2nc3sccn3c2-c2ccc(C(F)(F)F)cc2)cc1	-	0	0	0
O=C1Nc2ccc(-c3cccc(C(F)(F)F)c3)cc2C(=O)N2C[C@H](O)C[C@@H]12	?	0	0	0
O=C(NCc1ccc2c(c1)CCN2C(=O)c1ccncc1)c1ccccc1Br	0	0	0	0
N#Cc1cccc(NC(=O)N2CCc3c(nc(-c4ccc(F)cc4)[nH]c3=O)C2)c1	20µM	0	0	0
Cc1cc(C(=O)N2CCCCC2)c2c(C3CCNC3)noc2n1 (stereo unspecified)	89µM	0	0	0
N#CC1CCN(C(=O)c2nc(-c3cccc(C(F)(F)F)c3)c3cnccn23)CC1	25µM	0	0	0
O=C(NCc1nnc2ccc(-c3ccccc3)nn12)c1ccc[nH]c1=O	28.2µM	0	0	0
COc1ccccc1-c1cccc(CN2CCCC(C(=O)Nc3cccc(Cl)c3)C2)c1 (stereo unspecified)	-	?	0	?
CC(C)NC(=O)c1ccc2c(c1)C1(CCN(CC3CC3)C1)CN2Cc1ccccc1 (stereo unspecified)	28.2µM	0	0	0
CCNC(=O)[C@@H]1C[C@H](N)CN1C(=O)c1ccc(NC(C)=O)cc1C	0	0	0	0
CN1CCN(C)c2cc(-c3ccc(N4CCOCC4)cc3)ncc2C1	40µM	0	0	0
Cc1ccc(C(=O)NCc2nnc3ccc(-c4ccccc4)nn23)c(C)c1	28.2µM	0	0	?
Cc1nn2c(NCCc3ncc[nH]3)cc(-c3ccccc3)nc2c1C	31.6µM	0	0	?
SMILES	KDM5B inhibitor	HEK293 viab	IP6K1 inh	SNCA expr inh
c1ccc(OCC2CN(Cc3ccncc3)CC23CN(c2ccccc2)C3)cc1 (stereo unspecified)	31.6µM	0	0	0
COC1=C(c2ccc(F)cc2)C(=O)N(Cc2ccccc2)C1	-	-	0	-
COc1ccc(/C=C/C(=O)Nc2ccccc2C(=O)O)cc1OC	-	0	0	1.58µM
O=C(NCc1cccc(F)c1)C1CCCN(Cc2cccc(-c3ccc(F)cc3F)c2)C1 (stereo unspecified)	-	?	0	?
O=C(NCc1ccccc1F)C1CCCCN1Cc1ccc(-c2ccsc2)cc1 (stereo unspecified)	-	0	0	0
Cc1nn(C)cc1C(=O)N1CCC2(CC1)CN(c1ncccn1)CC2CO (stereo unspecified)	28µM	?	0	0
CC1(COCC2CC2)COc2ccc(C(=O)Nc3ccccc3)cc2N1 (stereo unspecified)	25.1µM	0	0	0
CC(C)CN1C[C@H](COCc2ccccc2)Oc2ccncc2[S+]1(=O)[O-]	-	0	0	0
CN(C)S(=O)(=O)N1CCC(Nc2cccnc2)C1 (stereo unspecified)	8.9µM	0	0	0
CCC1CCCCN1CCCNC(=O)CCc1cc2cc(OC)ccc2[nH]c1=O (stereo unspecified)	32µM	0	0	0
O=C(c1cccc(O)c1)N1CC(COc2ccccc2)C2(C1)CN(C(=O)c1cn[nH]c1)C2 (stereo unspecified)	0	0	0	0
CC(C)CNC(=O)c1nc(-c2ccc(Cl)cc2)c2cnccn12	?	0	0	0
CCOC(=O)[C@@H]1CN([S+](=O)([O-])Cc2ccccc2)[C@H]2c3cccc(F)c3O[C@@H]12	-	-	0	-
c1cc(-c2ccnc3nc(C4CCCCC4)nn23)ccn1	31.6µM	0	0	0
CC(C)NC(=O)c1cc(-c2cccc(F)c2)nc2c1cnn2C	-	-	0	-
COc1ccc(S(=O)(=O)N2CCc3nc4cc(-c5ccccc5)[nH]n4c(=O)c3C2)cc1	?	0	0	0
Cc1noc(C)c1CN1CCc2nc(C(=O)Nc3ccccc3)oc2CC1	?	0	0	0

Screening results: PubChem BioAssay, National Center for Advancing Translational Sciences (NCATS)
